# From PubChem BioAssay (NCI)
# Compounds without any hit were thinned out: in the full panel of roughly 83,000, 20% have a hit.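 Interpretation: 100, growth as untreated; towards 0, rising growth inhibition; 0, no net growth; 0 to -100, cell death. Compounds scoring below 10 were considered active.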 A number with no mark means an inactive call. Activity calls are given as the source filed them.
# Tests used:
# Test in all cases: NCI-60 one-dose screen, 48 h (100 = growth as untreated, 0 = no growth, -100 = all killed)
# Settings in all cases: 10 µM
# T-47D breast = system: T-47D breast
# BT-549 breast = system: BT-549 breast
# MDA-MB-435 melanoma = system: MDA-MB-435 melanoma
# SW-620 colon = system: SW-620 colon
# MCF7 breast = system: MCF7 breast
# HCT-116 colon = system: HCT-116 colon
# HCC-2998 colon = system: HCC-2998 colon
# KM12 colon = system: KM12 colon
# MDA-MB-468 breast = system: MDA-MB-468 breast
SMILES,growth (T-47D breast),growth (BT-549 breast),growth (MDA-MB-435 melanoma),growth (SW-620 colon),growth (MCF7 breast),growth (HCT-116 colon),growth (HCC-2998 colon),growth (KM12 colon),growth (MDA-MB-468 breast)
O=C(Nc1nc2ccc([N+](=O)[O-])cc2s1)Nc1cc(Cl)ccc1I,-25.9% (active),-87.2% (active),-52.1% (active),-50.3% (active),-28.9% (active),-78.8% (active),-41.6% (active),-48.7% (active),
N#Cc1c(Cl)nc(SCc2ccc(F)cc2)nc1-c1ccc(F)cc1,66.8%,95.4%,99.1%,98.6%,82.6%,81.5%,111%,91.6%,
N#Cc1c(NC(=O)c2cccc(C(F)(F)F)c2)sc2c1CCC(O)=C2,16.5%,44.6%,9.7% (active),35.4%,27.9%,40.4%,36.3%,23.1%,
O=C(CSc1ccc(-c2ccc(Cl)cc2)nn1)Nc1ccc(Cl)c(C(F)(F)F)c1,58.3%,74.6%,0.967% (active),36%,31.5%,50.7%,69.5%,43.3%,
CC1(C)CC[C@]2(C(=O)NCCCNCCCCNCCCN)CC[C@]3(C)C(=CC[C@@H]4[C@@]5(C)Cc6c([nH]c7ccccc67)C(C)(C)[C@@H]5CC[C@]43C)[C@H]2C1,78.7%,109%,106%,113%,62.9%,65.3%,96.5%,96.4%,
CC(=C(c1ccc(OCCN2CCCCC2)cc1)c1ccc(OCCN2CCCCC2)cc1)c1ccccc1,-20.3% (active),110%,-66% (active),12.3%,-48.3% (active),14.3%,15.7%,24.4%,
CN1CCN(c2ccc(Nc3nc(NCCCNC(=O)c4ccc(Cl)cc4)c4sccc4n3)cc2)CC1,41.9%,80.1%,86.2%,93%,49.1%,15.1%,91.3%,68.7%,68.3%
N#Cc1ccc(NC(=O)CSc2ccc(-c3ccc(Br)cc3)nn2)cc1,46.9%,70.5%,65.1%,91.1%,56.2%,64%,92.9%,76.7%,62.5%
Nc1nc(-c2ccccc2)cc(-c2cc3ccccc3nc2Cl)n1,73.7%,82.2%,94.9%,62.7%,18.4%,33.7%,103%,71.7%,77%
COc1cc(/C=C/C(=O)c2ccc(S(=O)(=O)NCCNc3nc(Nc4ccc(F)cc4)nc(N(C)C)n3)cc2)cc(OC)c1OC,26.2%,-9.95% (active),-24.8% (active),1.12% (active),-76.1% (active),-69.6% (active),-99% (active),-81.1% (active),-50.5% (active)
COc1ccc(-c2nc(S(=O)(=O)c3ccc(C)cc3)c(S(=O)(=O)CC(=O)N(C)Cc3ccccc3)o2)cc1,-57.8% (active),72.6%,32%,9.27% (active),7.73% (active),6.34% (active),46.6%,57.5%,-38.8% (active)
S=c1nc(-c2ccccc2)cc(-c2cc3ccccc3nc2Cl)[nH]1,78.1%,51.9%,-10.8% (active),48.3%,45.1%,31.5%,104%,64.2%,66.8%
CC1=N/C(=C\c2ccc(N(C)C)cc2)C(=O)N1CCc1ccc(S(N)(=O)=O)cc1,83.2%,92.7%,110%,112%,91.8%,94.3%,97.5%,104%,110%
CCOC(=O)C1=C(N)N(c2ccc(Cl)cc2)C2=C(C(=O)CC(C)(C)C2)C1c1ccc(N2CCOCC2)cc1 (stereo unspecified),90.8%,23.8%,101%,107%,93.2%,99.2%,103%,107%,84.2%
O=C(c1ccc(Cl)cc1)C1[C@H](c2ccccc2Br)[C@@H](c2ccccc2)NC12C(=O)Nc1ccccc12 (stereo partly specified),48.6%,48%,-47.3% (active),5.99% (active),-4.27% (active),16.3%,7.29% (active),15.2%,-45.9% (active)
C=C[C@H]1[C@H](O[C@@H]2OC(CO)[C@@H](O)[C@H](O)C2OC(=O)c2c(O)cc(O)cc2-c2cccc(O)c2)OC=C2C(=O)OCC[C@H]21 (stereo partly specified),99.3%,94.8%,102%,105%,93.5%,94.4%,106%,103%,96.5%
Nc1cc(-c2cccc(C(=O)NCc3ccc4c(c3)OCO4)c2)ccn1,77.4%,96.8%,102%,110%,86.5%,95.1%,103%,106%,88.1%
CCCCCCCCCCCCCCCCCCCC(=O)NCCc1c[nH]c2ccc(OC(=O)NOCCOCCOCCOCCOCCOCCOCCOCCOCCOCCOCCOCCOCCOCCOCCOCCOCCOCCOCCOCCOCCOCCOC)cc12,-8.69% (active),-12.7% (active),17.2%,26.6%,-12.3% (active),-21.7% (active),-2.45% (active),14.9%,-14.7% (active)
O=C(CSc1nnc(-c2ccc3nc(-c4ccc(Cl)cc4)[nH]c3c2)o1)Nc1ccc(Br)cc1,53.7%,-69.8% (active),-88% (active),-20.9% (active),-25% (active),-61.9% (active),28.9%,15.6%,-4% (active)
COc1ccc2nc(Cl)c(-c3cc(-c4ccccc4)nc(=S)[nH]3)cc2c1,76.4%,14.7%,-27.6% (active),78.9%,65%,66.4%,97.3%,76.8%,76%
O=C(Nc1ccccc1)Nc1nc2ccccc2s1,25.5%,89.6%,97.2%,111%,21.4%,85.9%,85%,90.1%,-1.66% (active)
O=C(c1ccc(Cl)cc1)C1[C@H](c2ccc(Br)cc2)[C@@H](c2ccccc2)NC12C(=O)Nc1ccc(Cl)cc12 (stereo partly specified),8.01% (active),-57.1% (active),-84.9% (active),-76.4% (active),-39.7% (active),5.1% (active),-94.9% (active),-26.6% (active),-90% (active)
Cc1ccc(-c2nc(Nc3ccc(S(N)(=O)=O)cc3)c3ccccc3n2)cc1,40.5%,75.7%,57%,32.2%,26.7%,34.7%,-9.82% (active),0.051% (active),44.2%
CCCCSc1nc(Nc2ccc(/C(C)=N/NC(N)=S)cc2)c(C#N)c(-c2ccc(F)cc2)n1,46.8%,31.5%,78.6%,67.7%,41.3%,36.3%,66.9%,60.2%,-1.25% (active)
CONC[C@]1(C)C=C2C(=O)[C@](C)(O)C3(CC3)C(C)=C2[C@H]1O,0.0161% (active),-63.6% (active),-84.7% (active),3.2% (active),-36.3% (active),14.5%,-76.9% (active),7.08% (active),-90.8% (active)
O=C(NO)c1ccc(Cn2ccc3c(NCc4ccccc4)ncnc32)cc1,-16.8% (active),-22% (active),-26.5% (active),-64.8% (active),9.85% (active),-7.75% (active),-3.05% (active),11.9%,-18.6% (active)
N#Cc1ccc(-c2nn(-c3ccc(C(=O)O)cc3)cc2CNc2cccc(Br)c2)cc1,35.4%,1.51% (active),59%,61.2%,48.2%,19.9%,4.19% (active),22.4%,66%
OCCCNc1oc(-c2ccccc2)nc1[P+](c1ccccc1)(c1ccccc1)c1ccccc1,7.19% (active),-40.5% (active),6.46% (active),11.5%,0.534% (active),7.82% (active),2.5% (active),-45.9% (active),-41.3% (active)
